# In PubChem BioAssay:
# Values joined by “and” are separate entries in the source; they are usually repeats but may differ in a detail not shown here. Equal values may be shown once. Records with an inconclusive call do not appear. For part of these data: Potency and affinity values are given separately. Where a structure was tested more than once in an assay, its records may differ in their call. Active and inactive are the calls of the source. Unless noted, how the calls were made is not given here.
# Tests used:
# [1] = viability loss with induced miR-34 in A549 – imaging, A549 dox-inducible miR-34, nuclei and caspase counts, primary screen (AID 1347080;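 active means compounds whose cell count with miR-34 switched on is under 0.7 times the count with it off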); conditions: A549 miR-34 inducible, Hoechst nuclei count, 48 h
# [2] = galactose survival enhancers in mitochondrial complex I cybrids – cell-based, galactose medium, ATP luminescence, primary screen (AID 1645843;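 active means z-score of at least 1.8 in each of two replicates, scored against plate mean and spread of sample wells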;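 further: positive z means more ATP and so rescue of galactose-driven cybrid death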); conditions: complex I mutant cybrid cells, 72 h, stronger effect = higher value
# [3] = liver-stage malaria parasite load reduction – cell-based, known kinase inhibitor set, luminescence, hepatoma host viability (AID 624392); conditions: Plasmodium liver stage in hepatoma cells, luciferase luminescence, concentration not given here; liver cell % of control: measured here: host liver cell viability; parasite % of control: stronger effect = lower value;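 further: infected cells incubated roughly two days before readout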
# [4] = MELAS cybrid and Rieske KO viability enhancers – cell-based, MELAS cybrids, Rieske KO mouse fibroblasts, CellTiter-Glo, primary screen (AID 1508586;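 active means mean z-score across replicates of 1.96 or higher in either the MELAS or the Rieske mutant cell line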;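 further: z relative to plate mean and SD of compound and empty wells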); conditions: low glucose
# [5] = biological target: NAD(+) hydrolase SARM1 (Homo sapiens) (UniProt Q6SZW1); test: blocking NAD cleavage by SARM1 SAM-TIR – cell lysate, NAD-Glo luminescence (AID 1508614;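 active means compound whose remaining NAD level is above about 45 nM, limit read from the data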); conditions: SAM-TIR HEK293T lysate NADase, at 1 µM, stronger effect = higher value
# Chain of NAD(+) hydrolase SARM1 (Homo sapiens) (Q6SZW1 whole entry, looked up): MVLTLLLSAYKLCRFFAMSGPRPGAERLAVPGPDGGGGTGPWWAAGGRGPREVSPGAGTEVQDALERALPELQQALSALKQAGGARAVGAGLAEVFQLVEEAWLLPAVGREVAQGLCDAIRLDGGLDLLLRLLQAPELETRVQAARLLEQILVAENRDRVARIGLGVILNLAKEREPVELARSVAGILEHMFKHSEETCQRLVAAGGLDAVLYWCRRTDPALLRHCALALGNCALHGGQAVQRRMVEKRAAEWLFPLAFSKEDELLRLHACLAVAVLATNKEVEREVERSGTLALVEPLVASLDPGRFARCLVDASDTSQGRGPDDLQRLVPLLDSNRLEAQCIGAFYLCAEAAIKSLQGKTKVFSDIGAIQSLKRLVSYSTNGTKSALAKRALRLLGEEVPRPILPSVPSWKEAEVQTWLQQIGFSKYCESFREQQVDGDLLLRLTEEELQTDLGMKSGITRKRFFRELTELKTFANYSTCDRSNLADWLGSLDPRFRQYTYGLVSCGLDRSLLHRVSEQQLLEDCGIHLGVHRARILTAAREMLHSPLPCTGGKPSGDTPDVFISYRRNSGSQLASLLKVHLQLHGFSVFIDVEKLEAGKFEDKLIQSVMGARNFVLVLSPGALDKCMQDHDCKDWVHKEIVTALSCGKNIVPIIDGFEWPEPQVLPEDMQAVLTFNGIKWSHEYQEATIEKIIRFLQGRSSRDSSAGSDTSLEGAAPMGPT
# [6] = test system: Hepatitis C virus NS3 helicase; test: blockers of NS3h binding to ssDNA – biochemical, fluorescence polarization, LOPAC1280 library, primary screen (AID 687035; in the data active means inhibition above about 37%); conditions: Purified HCV NS3 helicase, Cy5-dT15 ssDNA binding fluorescence polarization; stronger effect = higher value; concentration not given here
# [7] = compounds altering Cy5-DNA-NS3h complex signal – biochemical, LOPAC1280, artefact control for HCV NS3 helicase inhibitor project (AID 687037); conditions: Cy5-DNA-NS3h complex fluorescence interference counterscreen
# [8] = blockers of polyQ-driven CASP3 activation – cell-based (AID 1583); conditions: polyglutamine-induced caspase-3 activation, cell assay; stronger effect = higher value;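 tested at 10 µM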
# [9] = yeast 75Q aggregation reduction – 75Q-TubU reporter (AID 1593); conditions: Yeast 75Q polyglutamine aggregation reporter
# [10] = restoration of touch response, mutant HTT neurons – whole organism, C. elegans mechanosensory neurons, N-terminal huntingtin (AID 1599); conditions: C. elegans polyQ-huntingtin mechanosensory neurons, stronger effect = higher value
# [11] = blockers of cytochrome c efflux from mitochondria – biochemical, purified mitochondria (AID 1603); conditions: stronger effect = lower value;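 further: mouse liver mitochondria challenged with calcium chloride; signal normalized to the plate average as 100%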
# [12] = polyglutamine aggregate formation blockers (AID 1604); conditions: polyglutamine-induced protein aggregation inhibition assay; stronger effect = higher value; tested at 2.5 µM
# [13] = rescue of PC12 cells from polyQ htt toxicity – LDH release (AID 1610); conditions: PC12 mutant huntingtin toxicity, final LDH at 4 uM, stronger effect = lower value
# [14] = glutamate transport activators, MN-1 cells, MN-1 cell line (AID 1612); conditions: MN-1 motor neuron cells, stronger effect = higher value;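 further: tested at 1 µM final; 0% = mean of DMSO vehicle wells on each plate; positive means more glutamate uptake than control and negative means less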
# [15] = 75Q-TubH aggregate inhibition, S. cerevisiae, yeast (AID 1616); conditions: S. cerevisiae 75Q-TubH polyglutamine aggregation suppression; stronger effect = higher value
# [16] = biological target: ATP-dependent translocase ABCB1 (Homo sapiens) (UniProt P08183); test: P-glycoprotein substrate transport blockade – cell-based (AID 377; in the data active means fluorescence slope change above about 50%); conditions: MDR1-expressing cells, fluorescent substrate accumulation slope; stronger effect = higher value; concentration not given here
# Chain of ATP-dependent translocase ABCB1 (Homo sapiens) (P08183 whole entry, looked up): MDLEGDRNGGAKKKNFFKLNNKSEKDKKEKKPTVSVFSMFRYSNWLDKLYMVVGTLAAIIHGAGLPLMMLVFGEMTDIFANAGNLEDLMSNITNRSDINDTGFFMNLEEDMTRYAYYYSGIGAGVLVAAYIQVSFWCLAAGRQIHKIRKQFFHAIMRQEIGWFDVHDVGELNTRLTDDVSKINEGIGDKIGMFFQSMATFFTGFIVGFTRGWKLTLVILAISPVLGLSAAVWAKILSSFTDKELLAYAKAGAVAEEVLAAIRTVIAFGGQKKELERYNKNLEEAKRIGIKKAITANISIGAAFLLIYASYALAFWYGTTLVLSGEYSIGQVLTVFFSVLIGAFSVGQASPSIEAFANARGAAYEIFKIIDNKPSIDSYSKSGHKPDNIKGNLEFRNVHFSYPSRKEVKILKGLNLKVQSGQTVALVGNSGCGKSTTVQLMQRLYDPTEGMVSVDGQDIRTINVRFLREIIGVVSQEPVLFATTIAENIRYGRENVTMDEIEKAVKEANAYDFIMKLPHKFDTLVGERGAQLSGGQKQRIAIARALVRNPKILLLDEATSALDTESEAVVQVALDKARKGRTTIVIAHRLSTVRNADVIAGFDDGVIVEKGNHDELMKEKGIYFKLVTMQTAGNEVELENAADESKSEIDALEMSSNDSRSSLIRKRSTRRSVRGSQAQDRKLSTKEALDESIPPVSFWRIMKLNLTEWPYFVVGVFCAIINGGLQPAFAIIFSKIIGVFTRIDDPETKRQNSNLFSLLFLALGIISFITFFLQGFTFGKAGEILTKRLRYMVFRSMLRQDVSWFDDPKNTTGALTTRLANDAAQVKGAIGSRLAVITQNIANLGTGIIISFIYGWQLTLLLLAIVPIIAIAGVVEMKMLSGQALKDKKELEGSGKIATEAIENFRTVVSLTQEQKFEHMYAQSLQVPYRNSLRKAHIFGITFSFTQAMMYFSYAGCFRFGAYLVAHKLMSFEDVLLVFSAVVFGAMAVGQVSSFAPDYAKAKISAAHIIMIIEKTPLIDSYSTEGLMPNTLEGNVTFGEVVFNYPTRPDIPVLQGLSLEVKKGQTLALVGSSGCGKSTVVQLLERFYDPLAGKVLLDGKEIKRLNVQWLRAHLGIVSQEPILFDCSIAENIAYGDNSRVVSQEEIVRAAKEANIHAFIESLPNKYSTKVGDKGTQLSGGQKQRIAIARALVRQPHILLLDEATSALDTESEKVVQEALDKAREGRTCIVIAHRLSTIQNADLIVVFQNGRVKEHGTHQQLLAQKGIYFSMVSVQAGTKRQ
# [17] = GFP-Q80 aggregate reduction, neuronal-like cells, cell-based, NGF-treated PC12, GFPQ80 (AID 1614); conditions: PC12 NGF-treated GFP-polyQ80 inclusion reduction;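 further: lower means fewer inclusions and 0 means no inclusions at all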
# [18] = P. berghei load reduction in hepatocytes – cell-based, HepG2, luciferase luminescence, HepG2 viability, primary screen (AID 624349; in the data active means parasite load remaining mostly below about 12%, no sharp cut-off; inactive means mostly above about 10%;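 further: 100% = mean of DMSO negative control wells on the same plate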); conditions: P. berghei liver stage in HepG2, luciferase luminescence, concentration not given here; parasite load remaining: stronger effect = lower value; viability: measured here: HepG2 viability without parasites
# [19] = biological target: Mitogen-activated protein kinase 7 (Homo sapiens) (UniProt Q13164); test: Gal4-ERK5 driven luciferase induction – cell-based, HTS, primary screen (AID 1508626;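 active means luciferase signal above three times the same-plate solvent-only control wells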;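 further: luciferase driven by Gal4-ERK5 fusion binding five Gal4 sites before minimal TATA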); conditions: HeLa Gal4-ERK5 transactivation, 18 h, at 5 µM, stronger effect = higher value
# Chain of Mitogen-activated protein kinase 7 (Homo sapiens) (Q13164 whole entry, looked up, the tested form may be a part): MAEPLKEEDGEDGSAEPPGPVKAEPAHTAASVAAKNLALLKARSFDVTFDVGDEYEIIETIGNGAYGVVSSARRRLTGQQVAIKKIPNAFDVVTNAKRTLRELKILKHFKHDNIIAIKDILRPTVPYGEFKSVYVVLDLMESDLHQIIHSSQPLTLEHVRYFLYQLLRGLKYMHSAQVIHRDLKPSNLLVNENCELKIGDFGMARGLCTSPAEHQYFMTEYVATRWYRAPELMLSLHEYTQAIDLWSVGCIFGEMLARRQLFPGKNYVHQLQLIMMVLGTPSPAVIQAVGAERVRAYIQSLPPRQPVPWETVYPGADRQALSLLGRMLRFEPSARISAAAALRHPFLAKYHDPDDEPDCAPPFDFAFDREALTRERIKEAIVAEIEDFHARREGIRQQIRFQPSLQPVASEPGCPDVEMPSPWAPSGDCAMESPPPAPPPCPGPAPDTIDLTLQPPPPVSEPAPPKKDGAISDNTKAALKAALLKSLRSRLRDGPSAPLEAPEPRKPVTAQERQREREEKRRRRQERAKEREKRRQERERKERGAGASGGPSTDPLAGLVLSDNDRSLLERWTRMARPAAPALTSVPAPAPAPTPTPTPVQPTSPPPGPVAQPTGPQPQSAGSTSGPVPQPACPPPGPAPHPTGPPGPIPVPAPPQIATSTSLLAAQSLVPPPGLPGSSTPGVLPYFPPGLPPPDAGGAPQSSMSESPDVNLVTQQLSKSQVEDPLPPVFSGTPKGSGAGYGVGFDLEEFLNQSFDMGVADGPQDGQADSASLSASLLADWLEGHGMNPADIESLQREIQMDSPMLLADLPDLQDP
# [20] = stronger effect = lower value, cell number ratio, induced over uninduced
# [21] = measured here: relative caspase fold change +Dox/-Dox
# [22] = measured here: total cells with miR-34 induction, stronger effect = lower value
# [23] = measured here: total cells without miR-34 induction
# [24] = MELAS cybrid survival, CellTiter-Glo 48 h, stronger effect = higher value
# [25] = Rieske KO mouse fibroblast survival, CellTiter-Glo 72 h
structure (smiles),measurement,setting,value
COc1ccc2c3c1OC1CC(O)C=C[C@@]31CCN(C)C2 (stereo partly drawn),fold change,[1]; [20],0.977 (inactive)
same,fold change,[1]; [21],1.4
same,cell count,[1]; [22],9660
same,cell count,[1]; [23],9890
same,z-score,[2],0.92 (inactive)
Cc1ccc([N+](=O)[O-])cc1S(=O)(=O)N(C)N=Cc1cnc2ccc(Br)cn12,liver cell % of control,[3],52.2% and 52.1% and 55.5%
same,parasite % of control,[3],4.51% (inactive) and 2.82% (inactive) and 2.1% (active)
same,fold change,[1]; [20],0.935 (inactive)
same,fold change,[1]; [21],0.896
same,cell count,[1]; [22],837
same,cell count,[1]; [23],896
same,z-score,[4]; [24],-0.394 (inactive)
same,z-score,[4]; [25],-2.82
C[C@H](Cn1cnc2c(N)ncnc21)OCP(=O)(O)O,fold change,[1]; [20],0.942 (inactive)
same,fold change,[1]; [21],0.901
same,cell count,[1]; [22],9100
same,cell count,[1]; [23],9660
same,remaining NAD,[5],10 nM (inactive)
CCc1c(C(=O)NCCc2ccc(N3CCCCC3)cc2)[nH]c2ccc(Cl)cc12,inhibition,[6],0% (inactive)
same,fluorescence ratio (interference),[7],1 (inactive)
same,fold change,[1]; [20],0.939 (inactive)
same,fold change,[1]; [21],0.558
same,cell count,[1]; [22],7490
same,cell count,[1]; [23],7980
same,z-score,[4]; [24],0.376 (inactive)
same,z-score,[4]; [25],-0.206
CC(Cc1ccc(O)c(O)c1)C(C)Cc1ccc(O)c(O)c1 (stereo not drawn),inhibition,[8],-3.14%
same,score,[9],0.83
same,rescue above control,[10],-2.86
same,cytochrome c release ratio,[11],3.11
same,inhibition of aggregation,[12],-17%
same,normalised LDH release,[13],0.415
same,glutamate uptake change,[14],67.2%
same,aggregation suppression score,[15],0.665
same,fold change,[1]; [20],1.04 (inactive)
same,fold change,[1]; [21],1.01
same,cell count,[1]; [22],5990
same,cell count,[1]; [23],5750
CN(C)CCC(CSc1ccccc1)Nc1ccc(S(=O)(=O)NC(=O)c2ccc(N3CCN(Cc4ccccc4-c4ccc(Cl)cc4)CC3)cc2)cc1[N+](=O)[O-] (stereo not drawn),liver cell % of control,[3],65.5% and 90.4% and 88.4%
same,parasite % of control,[3],27.6% (inactive) and 29.4% (inactive) and 37% (inactive)
same,fold change,[1]; [20],0.995 (inactive)
same,fold change,[1]; [21],0.778
same,cell count,[1]; [22],5830
same,cell count,[1]; [23],5860
same,z-score,[4]; [24],-0.297 (inactive)
same,z-score,[4]; [25],-2.14
CC[C@]12CCCN3CCc4c(n(c5ccccc45)[C@](O)(C(=O)OC)C1)[C@@H]32,fluorescence slope change,[16],15.4% (inactive)
same,inhibition,[8],18.7%
same,score,[9],1.6
same,rescue above control,[10],4.14
same,cytochrome c release ratio,[11],1.05
same,inhibition of aggregation,[12],27%
same,glutamate uptake change,[14],-2.93%
same,inclusion score,[17],2.5
same,aggregation suppression score,[15],1.32
same,parasite load remaining,[18],112% (inactive) and 81.9% (inactive) and 58.4% (inactive)
same,viability,[18],102% and 72.1% and 74.9%
same,fold change,[1]; [20],0.786 (inactive)
same,fold change,[1]; [21],1.26
same,cell count,[1]; [22],7940
same,cell count,[1]; [23],10100
O=C1NC(=O)C(=Cc2cccc(C(F)(F)F)c2)S1,liver cell % of control,[3],81.5% and 80.8% and 97.3%
same,parasite % of control,[3],0.631% (inactive) and 2.17% (inactive) and 7.31% (inactive)
same,fold change,[1]; [20],0.809 (inactive)
same,fold change,[1]; [21],0.469
same,cell count,[1]; [22],7740
same,cell count,[1]; [23],9570
same,z-score,[4]; [24],-0.352 (inactive)
same,z-score,[4]; [25],0.482
O=[N+]([O-])OCC(CO[N+](=O)[O-])O[N+](=O)[O-],parasite load remaining,[18],15.2% (inactive)
same,viability,[18],94.3%
same,fold change,[1]; [20],0.846 (inactive)
same,fold change,[1]; [21],4.5
same,cell count,[1]; [22],10800
same,cell count,[1]; [23],12700
same,remaining NAD,[5],10 nM (inactive)
COc1ccc(-c2ccc3c(N4CCOCC4)nc(N4CC(C)OC(C)C4)nc3n2)cc1CO (stereo not drawn),liver cell % of control,[3],228% and 225% and 144%
same,parasite % of control,[3],168% (inactive) and 180% (inactive) and 510% (inactive)
same,fold change,[1]; [20],1.04 (inactive)
same,fold change,[1]; [21],0.95
same,cell count,[1]; [22],2720
same,cell count,[1]; [23],2620
same,z-score,[4]; [24],3.15 (active)
same,z-score,[4]; [25],-0.466
CON=C1C[C@]2(C[C@@H]3C[C@@H](C/C=C(\C)C[C@@H](C)/C=C/C=C4\CO[C@@H]5[C@H](O)C(C)=C[C@@H](C(=O)O3)[C@]45O)O2)O[C@H](/C(C)=C/C(C)C)[C@H]1C,fold change,[1]; [20],1 (inactive)
same,fold change,[1]; [21],0.955
same,cell count,[1]; [22],3250
same,cell count,[1]; [23],3250
same,remaining NAD,[5],10 nM (inactive)
O=C1NC(=O)C(=Cc2ccc(-c3ccc(F)cc3O)o2)S1,liver cell % of control,[3],115% and 104% and 93.4%
same,parasite % of control,[3],1.06% (inactive) and 3.29% (inactive) and 2.91% (inactive)
same,fold change,[1]; [20],0.91 (inactive)
same,fold change,[1]; [21],0.626
same,cell count,[1]; [22],8670
same,cell count,[1]; [23],9530
same,z-score,[4]; [24],-0.351 (inactive)
same,z-score,[4]; [25],-0.0319
C=C1CC[C@H](O)C/C1=C/C=C1\CCC[C@]2(C)[C@@H]([C@H](C)CCCC(C)C)CC[C@@H]12,fluorescence slope change,[16],59.6% (active)
same,parasite load remaining,[18],130% (inactive)
same,viability,[18],106%
same,fold change,[1]; [20],0.889 (inactive)
same,fold change,[1]; [21],1.52
same,cell count,[1]; [22],8940
same,cell count,[1]; [23],10100
same,remaining NAD,[5],10 nM (inactive)
same,luciferase signal,[19],48 AU (inactive)
CCn1c(-c2nonc2N)nc2c(C#CC(C)(C)O)ncc(OCC3CCCNC3)c21 (stereo not drawn),liver cell % of control,[3],56.6% and 72.4% and 90.5%
same,parasite % of control,[3],1.73% (inactive) and 5.98% (inactive) and 27.8% (inactive)
same,fold change,[1]; [20],0.949 (inactive)
same,fold change,[1]; [21],0.738
same,cell count,[1]; [22],6620
same,cell count,[1]; [23],6980
same,z-score,[4]; [24],-0.704 (inactive)
same,z-score,[4]; [25],0.217
Cc1ccccc1-n1c(Cn2nc(-c3cccc(O)c3)c3c(N)ncnc32)nc2cccc(C)c2c1=O,liver cell % of control,[3],93.6% and 86.4% and 105%
same,parasite % of control,[3],34.6% (inactive) and 44.4% (inactive) and 71.3% (inactive)
same,fold change,[1]; [20],0.979 (inactive)
same,fold change,[1]; [21],0.801
same,cell count,[1]; [22],7710
same,cell count,[1]; [23],7880
same,z-score,[4]; [24],-0.245 (inactive)
same,z-score,[4]; [25],-0.436
CCN(CC)CCNC(=O)c1c(C)[nH]c(C=C2C(=O)Nc3ccc(F)cc32)c1C,liver cell % of control,[3],117% and 132% and 81.2%
same,parasite % of control,[3],0.0958% (inactive) and 0.227% (active) and 376% (inactive)
same,fold change,[1]; [20],0.743 (inactive)
same,fold change,[1]; [21],1.2
same,cell count,[1]; [22],2230
same,cell count,[1]; [23],3000
same,z-score,[4]; [24],-0.621 (inactive)
same,z-score,[4]; [25],-1.61
CC1CCN(C(=O)CC#N)CC1N(C)c1ncnc2[nH]ccc12 (stereo not drawn),liver cell % of control,[3],104% and 99.8%
same,parasite % of control,[3],80.9% (inactive) and 77.3% (inactive) and 45.5% (inactive)
same,fold change,[1]; [20],0.908 (inactive) and 0.927 (inactive)
same,fold change,[1]; [21],0.692 and 0.73
same,cell count,[1]; [22],9120 and 9790
same,cell count,[1]; [23],10000 and 10600
same,z-score,[4]; [24],-0.285 (inactive) and -0.386 (inactive)
same,z-score,[4]; [25],-0.101 and -0.511
